Source: PubChem BioAssay
This is a sample that favours compounds with a hit; in the whole collection about 1.9% have one here.
Vif inh: inhibitors of HIV Vif | AID 602346 | inhibition, % at 7.49 µM | actives 0.35% (n = 340,000) | HEK293T cells, Vif self-association by quenched fluorescence, imaging, 24 h; in the data active means inhibition above about 50%, passing the limit was not always enough
Neddylation inh: cullin neddylation inhibition. inhibition, % at 25 µM. TR-FRET cullin neddylation, biochemical. actives 0.58% (n = 360,000). AID 651699; in the data active means inhibition above about 36%
INS-1E GSIS act: GLuc luminescence reporter in INS-1E cells, primary screen for activators of glucose-dependent secretion of insulin; INS-1E GLuc reporter insulin secretion, 2-3 h; activation, % at 16.6 µM; actives 0.61% (n = 370,000); AID 743287;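 active means lowest replicate activation of at least 40%, so every replicate reaches that level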;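 further: 0% = median of neutral control wells and 100% = median of IBMX positive control wells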
A1 inh: inhibitors of the anti-apoptotic protein A1, read as caspase activation; MEF A1-2A-BIM cells, Caspase-Glo 3/7 luminescence, 3 h; percent of clofoctol response, vehicle zero; caspase activation, % (test concentration not listed); actives 0.066% (n = 330,000); AID 2462;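 active means over half of replicate activation scores above 10%, or exactly half above 10 with the replicate mean above 10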
dFosB act: mouse delta FosB homodimer activation; P13346; purified delta FosB, TAMRA-CDK5 oligo fluorescence polarization; percent of positive-control signal above neutral wells; activation, % at 25 µM; actives 0.99% (n = 340,000); AID 493131;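 active means mean activation above about 17%, with every replicate also reaching it, limit read from the data, passing the limit was not always enough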
* hit, by the source's call; ? = inconclusive; · = no result given.

SMILES	Vif inh	Neddylation inh	INS-1E GSIS act	A1 inh	dFosB act
O=S(=O)(Cc1ccc(Cl)cc1)c1ccccc1-c1nnc(-c2ccc(Cl)cc2)o1	-2.4	-2.9	·	-0.8	-4.3
CO[C@H]1CN(C)C(=O)c2cc(NS(=O)(=O)c3ccc(Cl)cc3)ccc2OC[C@@H](C)N(C)C[C@@H]1C	·	·	-2.2	·	·
COc1cc(CNCc2ccccc2)c(Br)cc1OC1CCCC1	74.9*	-1.9	-35.9	0.5	-5.1
Cc1ccc2nc(C)cc(Nc3ccc4c(c3)OCCO4)c2c1	-13.1	-3.3	·	0.3	30.5*
COc1ccc(C(C)NCCC(c2ccc(OC(C)C)cc2)c2ccccc2OC)cc1 (stereo unspecified)	-4.6	-8.1	134.3*	1.6	-2.2
COc1ccc(S(=O)(=O)N[C@@H]2CC[C@@H](CC(=O)NCc3ccccc3F)O[C@@H]2CO)cc1	·	·	-5.0	·	·
CCCCn1c(NC(=O)c2ccc(F)cc2)c(C#N)c2nc3ccccc3nc21	·	·	·	-0.2	·
CN(C)C(=O)C[C@H]1C[C@H]2c3cc(NS(=O)(=O)c4ccc(F)cc4)ccc3O[C@H]2[C@@H](CO)O1	·	·	7.0	·	·
C[C@@H]1CN(C)C(=O)Cc2cc(N(C)C)ccc2O[C@@H]1CN(C)S(C)(=O)=O	·	·	-3.4	·	·
Cc1cccc(Nc2cc(C)c3c(O)cccc3n2)c1C	-29.9	6.1	-1.0	-0.3	42.7*
C[C@H]1CN(C)C(=O)c2cccc(N(C)C)c2O[C@@H]1CN(C)S(C)(=O)=O	·	·	13.6	·	·
COC(=O)[C@H]1Cc2c([nH]c3ccccc23)[C@H](c2ccccc2)N1	-3.2	7.0	7.6	0.7	-3.6
Cc1noc(C)c1NC(=O)Nc1ccc2c(c1)C(=O)N([C@H](C)CO)C[C@@H](C)[C@@H](CN(C)Cc1ccc(C(=O)O)cc1)O2	·	·	12.7	·	·
COc1ccccc1NC(=O)c1ccccc1NC(=O)c1ccccn1	51.0*	5.8	37.3	·	?
COc1ccc(C[C@@H]2CCn3cc(nn3)COC[C@H](CC(C)C)NC2=O)cc1	·	·	9.2	·	·
C/C(=N/NC(=O)c1ccc(Br)o1)c1ccncc1	-2.1	-7.4	66.7*	-1.0	-5.6
CC1(C(=O)NCc2cccc3ccccc23)CCN1Cc1ccc(OC(F)(F)F)cc1 (stereo unspecified)	12.3	0.6	203.3*	·	·
COCCCNC(=O)CCc1c(C)nc2c(c(C)nn2-c2ccccc2)c1C	-1.9	·	2.2	-0.3	-1.8
COc1cccc2cc(-c3nc(-c4cccs4)cs3)c(=O)oc12	6.0	45.8*	·	-0.1	-0.8
COCC(=O)Nc1ccc2c(c1)OC[C@H](C)N(CC1CC1)C[C@H](C)[C@H](OC)CN(C)C2=O	·	·	16.1	·	·
CCCCCc1ccc(OCCCC[n+]2ccc(C)cc2)c(CCCCC)c1	1.0	-7.0	109.4*	0.2	5.7
C[C@@H](CO)NC(=O)c1ccc2c3n(nc2c1)-c1ccccc1CO3	0.7	28.9	6.7	-11.4	-0.1
COc1ccc(S(=O)(=O)Nc2ccc3c(c2)C(=O)N([C@H](C)CO)C[C@@H](C)[C@H](CN(C)CC2CC2)OCCCC[C@@H](C)O3)cc1	·	·	9.0	·	·
COc1ccc(S(=O)(=O)N(C)c2ccc(C(=O)NCC3CCCO3)cc2)cc1OC (stereo unspecified)	-0.3	-4.1	47.9*	1.5	1.3
Cc1ccc(/C=C2\SC(=S)N(CCC(=O)NNS(=O)(=O)c3ccccc3)C2=O)cc1	-7.0	0.6	5.5	0.3	22.4*
Cc1cc(N2CCN(S(=O)(=O)c3ccc(Cl)c(Cl)c3)CC2)c2ccccc2n1	85.8*	14.0	-13.3	0.9	14.8
COc1cccc(/C=N/NC(=O)CNC(=O)/C=C\c2ccccc2)c1O	-6.0	1.2	-1.6	-0.4	58.0*
COc1cccc(C(=O)NCCCNC(=O)c2cccnc2)c1	86.9*	10.3	58.4	0.5	-3.9
COc1ccc(CCNC(=O)Cn2c(=O)oc3ccccc32)cc1OC	0.6	-0.1	·	0.7	-0.7
Cc1ccc(CNc2nc(N)c([N+](=O)[O-])c(NCc3ccccc3)n2)cc1	0.1	-7.3	126.4*	0.3	3.2
